“And” between values parts separate entries of the source, which are not always exact repeats. Equal entries are not always repeated. Unmarked numbers belong to inactive results. Inconclusive results are not listed. Where a call stands in place of a potency, no number is given. The source made the active and inactive calls. Unless noted, calls come from the whole dose curve; as a rule, active = well fitted curve in the direction sought with a large enough effect; inconclusive = small, poorly fitted or top-dose-only effect, or another doubt; inactive = no such curve, though single readings can be large; an effect the other way counts as inactive or inconclusive.
Key:
[1] = Cell Viability - SK-N-SH (AID 435; calls by dose curve;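 note: potency is the fitted concentration of half-maximal effect; compound exposure lasted 40 h at 37 °C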); details: SK-N-SH neuroblastoma cell viability qHTS
In short: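 Luminescent ATP signal served as the viability read-out after 40 hours of compound treatment of human neuroblastoma SK-N-SH cells. Concentration-response data, scaled between DMSO and 100 uM tamoxifen, gave AC50 values by standard Hill modeling.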

[2] = Cell Viability - Renal Proximal Tubule (AID 545); details: renal proximal tubule cells viability; series mostly up to 91.7 µM; note: nearly all actives have a fitted effect of over 40% in size
In short: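 Luminescent ATP signal (CellTiter-Glo) served as the viability read-out after 40 hr compound exposure of freshly isolated rat proximal tubule cells at 37 °C. Concentration-dependent ATP loss was fitted with the Hill equation to give AC50.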

[3] = Cellular Toxicity (caspase-3) SHSY5Y (AID 657); details: SH-SY5Y caspase-3 activation, DMSO zero, 10 µM staurosporine = 100%; series mostly up to 91.7 µM;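 note: cells exposed to compound for 16 hours at 37 °C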
In short: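 qHTS, SH-SY5Y, 1500 cells/well, 5 h pre-incubation 37 °C; compound 16 h 37 °C; Caspase-Glo 3/7 1 h RT; luminescence. Norm.: DMSO = 0, 10 uM staurosporine = 100%. Hill fit → AC50.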

[4] = Cell Viability - LYMP2-009 (AID 968); details: LYMP2-009 lymphoblastoid cell viability; series mostly up to 92.2 µM; note: nearly all actives have a fitted effect of over 55% in size; note: potency is the fitted concentration of half-maximal effect
[5] = Cell Viability - LYMP2-015 (AID 971); details: LYMP2-015 lymphoblastoid cell viability; series mostly up to 92.2 µM; note: nearly all actives have a fitted effect of over 55% in size; note: potency is the fitted concentration of half-maximal effect
In short: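 LYMP2-015 human lymphoblastoid cells (2500/well) in complete medium, compound-treated 24 h at 37 C; viability read as cellular ATP by CellTiter-Glo luminescence after 30 min at room temperature. AC50 from Hill-equation fits of qHTS concentration-response data.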

[6] = Cell Viability - LYMP2-023 (AID 975); details: LYMP2-023 lymphoblastoid cell viability; series mostly up to 92.2 µM; note: nearly all actives have a fitted effect of over 55% in size; note: potency is the fitted concentration of half-maximal effect
In short: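 LYMP2-023 human lymphoblastoid cells, 2500/well, preincubated 5 hr at 37 C, then compound-treated 24 hr at 37 C in complete medium. CellTiter-Glo luminescence (ATP) after 30 min at room temperature; AC50 from Hill-equation fits; tetraoctylammonium bromide positive control.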

[7] = Cell Viability - LYMP2-022 (AID 987); details: LYMP2-022 lymphoblastoid cell viability; series mostly up to 92.2 µM; note: nearly all actives have a fitted effect of over 55% in size; note: potency is the fitted concentration of half-maximal effect
In short: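 LYMP2-022 lymphoblastoid cells (2500/well, complete medium) were treated with compounds for 24 hours at 37 C; intracellular ATP was then read by CellTiter-Glo luminescence after 30 min at room temperature. AC50 values were derived from Hill-equation fits.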

[8] = molecular target: Vitamin D3 receptor (Homo sapiens) (UniProt P11473); test: qHTS assay for small molecule antagonists of vitamin D receptor signaling (AID 588541; calls by dose curve;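 note: receptor activated by calcitriol during compound treatment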); details: HEK293T VDR-UAS-bla, beta-lactamase ratio, antagonist mode; series mostly up to 76.7 µM
In short: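 Antagonist-mode beta-lactamase reporter assay: HEK293T VDR-UAS-bla cells were exposed to titrated compound alongside 1-alpha,25-dihydroxyvitamin D3 at 3 nM final for 16 h. Values were normalized to the 50 nM agonist control and DMSO basal, with IC50 and efficacy from Hill equation fits.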

[9] = molecular target: Thyroid hormone receptor beta (Homo sapiens) (UniProt P10828); test: qHTS assay for small molecule agonists of thyroid hormone receptor beta signaling (AID 588545; calls by dose curve; note: potency is the fitted concentration of half-maximal effect); details: TR-UAS-bla GripTite HEK 293, beta-lactamase ratio, agonist mode, 18 h; series mostly up to 76.7 µM
In short: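 Beta-lactamase reporter activity under TR response element control is measured in HEK 293 cells after 18 hrs compound exposure. Signal is ratiometric CCF4 fluorescence, 460/530 nm.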

[10] = qHTS assay for small molecule agonists of the antioxidant response element (ARE) signaling pathway measured by Nrf2-dependant transcriptional activity (AID 720636; active = well fitted curve in the direction sought with a large enough effect in the repeat runs; an effect the other way counts as inactive or inconclusive;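 note: HepG2 cells with an ARE-driven luciferase reporter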); details: ARE-luc HepG2, Nrf2 luciferase reporter, 16 h; series mostly up to 92.4 µM
In short: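 Reporter gene assay, HepG2 ARE-luc: 16 hr compound, 37 C, 5% CO2; read-out luciferase luminescence.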

[11] = qHTS assay for small molecule agonists of the antioxidant response element (ARE) signaling pathway measured by Nrf2-dependant transcriptional activity - cell viability counter screen (AID 720653; active = well fitted curve in the direction sought with a large enough effect in the repeat runs; an effect the other way counts as inactive or inconclusive); details: ARE-bla HepG2 viability, CellTiter-Glo ATP luminescence, 16 h; stronger effect = lower value
In short: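 Cytotoxicity counter screen: intracellular ATP quantified by CellTiter-Glo luminescence in the same ARE-bla HepG2 plates, after 16 h compound exposure and a 2 h beta-lactamase substrate step.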

[12] = qHTS assay for cell viability of HEK293 cells (AID 743288); details: ATP luminescence (CellTiter-Glo), 18 h, stronger effect = lower value; note: nearly all actives have a fitted effect of over 50% in size
In short: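 HEK293 parental, 2,000 cells/well; ≥5 h pre-incubation 37 C; pintool compound addition; 18 h, 37 C; CellTiter-Glo 30 min RT; luminescence read.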

[13] = Cell Viability - H-4-II-E (AID 543); details: H-4-II-E rat hepatoma viability; series mostly up to 92.2 µM; note: nearly all actives have a fitted effect of over 35% in size
In short: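 Rat hepatoma H-4-II-E cells, 1500 per well, treated 40 h at 37 °C in complete medium. Cellular ATP read by CellTiter-Glo luminescence; AC50 from Hill fits of concentration-response.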

[14] = Cellular Toxicity (caspase-3) N2a (AID 665); details: N2a cells, luminescence, normalized: DMSO 0%, 10 µM staurosporine 100%; series mostly up to 92.2 µM;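 note: compound exposure lasted 16 h at 37 °C before readout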
In short: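 Mouse N2a neuroblastoma cells, 1500 per well, treated 16 h at 37 °C in complete medium; caspase-3/7 activity by Caspase-Glo luminescence after 1 h. Normalized to DMSO and 10 uM staurosporine; AC50 from Hill fits.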

[15] = Cellular Toxicity (caspase-3) Renal Proximal Tubule (AID 667); details: renal proximal tubule cells; series mostly up to 91.7 µM;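 note: cells exposed to compound for 16 hours at 37 °C before detection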
In short: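 AC50 derived by standard Hill fit of concentration-response data, normalized between DMSO basal and 10 uM staurosporine as 100% stimulation. Cells: primary rat kidney proximal tubule, 16 h treatment at 37 °C.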

[16] = qHTS assay for small molecule disruptors of the mitochondrial membrane potential - 5 hr assay (AID 651755; calls by dose curve; note: nearly all actives have a fitted effect of over 40% in size; note: potency is the fitted concentration of half-maximal effect); details: JC-1-type ratio dye; series mostly up to 92.2 µM
In short: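 HepG2, 2,000 cells/well, overnight attach; cpd or DMSO 5 hr, 37C/5% CO2; Mito-MPS 30 min 37C; fluor 490/535 + 540/590 nm.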

[17] = qHTS assay for small molecule disruptors of the mitochondrial membrane potential - 1 hr assay (AID 651754; calls by dose curve; note: nearly all actives have a fitted effect of over 35% in size; note: potency is the fitted concentration of half-maximal effect); details: series mostly up to 92.2 µM
In short: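 HepG2 cells, attached overnight, were exposed to compound for 1 hr at 37C, then stained 30 min with a potentiometric dye. Ratio of red aggregate (590nm) to green monomer (535nm) fluorescence reports membrane potential; collapse shifts signal toward green.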

[18] = qHTS assay for environmental chemicals that activate the Aryl hydrocarbon Receptor (AhR) signaling pathway (AID 651777); details: 1A2-DRE human hepatoma cells, luciferase, 24 h; activation: stronger effect = higher value; note: nearly all actives have a fitted effect of over 15% in size; note: potency is the fitted concentration of half-maximal effect
In short: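 Stable CYP1A2 promoter/DRE-luciferase human hepatoma line treated 24 hr; One-Glo luminescence, 30 min RT.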

Thyroid hormone receptor beta (Homo sapiens), sequence (P10828 whole entry, looked up): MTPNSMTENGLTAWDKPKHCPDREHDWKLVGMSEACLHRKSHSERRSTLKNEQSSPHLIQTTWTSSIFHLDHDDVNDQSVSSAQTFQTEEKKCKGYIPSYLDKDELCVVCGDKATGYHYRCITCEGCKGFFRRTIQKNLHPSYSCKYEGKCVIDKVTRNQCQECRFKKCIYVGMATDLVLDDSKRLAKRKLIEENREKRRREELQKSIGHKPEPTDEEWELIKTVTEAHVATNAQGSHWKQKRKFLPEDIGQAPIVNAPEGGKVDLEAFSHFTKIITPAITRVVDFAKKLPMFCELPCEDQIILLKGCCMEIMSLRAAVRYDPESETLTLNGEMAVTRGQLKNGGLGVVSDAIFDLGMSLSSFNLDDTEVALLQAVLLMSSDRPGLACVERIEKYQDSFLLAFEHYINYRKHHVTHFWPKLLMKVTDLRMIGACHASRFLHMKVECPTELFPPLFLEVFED
Vitamin D3 receptor (Homo sapiens), sequence (P11473 whole entry, looked up): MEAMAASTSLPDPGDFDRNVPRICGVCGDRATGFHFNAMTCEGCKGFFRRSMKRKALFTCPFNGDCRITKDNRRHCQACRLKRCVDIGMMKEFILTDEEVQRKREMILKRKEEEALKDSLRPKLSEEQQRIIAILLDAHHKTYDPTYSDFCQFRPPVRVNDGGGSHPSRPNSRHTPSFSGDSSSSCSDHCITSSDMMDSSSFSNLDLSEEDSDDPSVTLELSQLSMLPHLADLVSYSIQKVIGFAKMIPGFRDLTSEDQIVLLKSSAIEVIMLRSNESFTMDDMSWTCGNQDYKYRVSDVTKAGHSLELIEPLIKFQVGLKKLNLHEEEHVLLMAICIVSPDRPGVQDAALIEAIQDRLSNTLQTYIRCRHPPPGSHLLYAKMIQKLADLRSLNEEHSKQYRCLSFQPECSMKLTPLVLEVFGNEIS

Row | SMILES | Potency [1] [µM] | outcome [2] | outcome [3] | Potency [4] | Potency [5] | Potency [6] | Potency [7] | outcome [8] | Potency [9] | Potency [10] | max response [11] | max response [12] | Potency [13] | outcome [14] | outcome [15] | Potency [16] | Potency [17] | activation [18] | Potency [18]
1 | CSSC | > 92 | inactive | inactive | inactive | inactive | inactive | inactive | inactive | inactive | inactive | 1.42% | -1.5% |  |  |  |  |  |  | 
2 | O=c1ccc(=O)[nH][nH]1 | > 92 | inactive | inactive | inactive |  | inactive | inactive | inactive | inactive | inactive | 27.2% and 14.4% | 3.74% and 5.95% | inactive | inactive | inactive | inactive |  |  | 
3 | CN(C)C(=O)Cl | > 92 |  | inactive | inactive |  | inactive |  | inactive |  | inactive |  | 4.48% | inactive | inactive |  | inactive | inactive | -0.443% | 
4 | C=CC#N | > 92 | inactive | inactive | inactive | inactive | inactive | inactive | inactive | inactive | inactive | 7.55% | -18.6% | inactive | inactive | inactive | inactive | inactive | 2.03% | 
5 | BrCC(Br)C1CCC(Br)C(Br)C1 (stereo not drawn) |  | inactive |  | inactive | inactive |  | inactive |  | inactive |  | -1.58% | 1.74% |  | inactive |  | inactive | inactive | -0.172% | 
6 | N#C/C(N)=C(/N)C#N | > 92 | inactive | inactive | inactive | inactive | inactive |  | inactive | inactive | inactive | -10.7% | -0.0232% | inactive | inactive | inactive | inactive | inactive | 0.971% | 
7 | OC[P+](CO)(CO)CO |  | inactive |  | 25.1 µM (active) | 15.8 µM (active) | 25.1 µM (active) | 12.6 µM (active) |  | inactive |  | -17.6% and -11.9% | -13.3% |  | inactive | inactive | inactive | inactive | -0.473% and -0.989% | 
8 | CCOC(=O)C1OC1(C)c1ccccc1 (stereo not drawn) | > 92 | inactive | inactive | inactive |  | inactive | inactive |  |  |  | -18.9% | 7.29% | inactive | inactive | inactive | inactive | inactive | -0.466% | 
9 | COc1c(C(C)(C)C)cc([N+](=O)[O-])c(C)c1[N+](=O)[O-] | > 92 | inactive | inactive | inactive | inactive |  | inactive | inactive | inactive | inactive | 4.77% |  | inactive | inactive | inactive | inactive | inactive | 0.103% | 
10 | COC(=O)c1ccccc1N |  |  | inactive | inactive |  | inactive | inactive | inactive | inactive | inactive |  | -4.36% | inactive |  | inactive |  |  | 1.96% | 
11 | CCN(CC)N=O | > 92 | inactive | inactive | inactive | inactive | inactive | inactive | inactive |  | inactive | 2.46% | 1.5% |  | inactive | inactive | inactive | inactive | -0.0915% | 
12 | O=[N+]([O-])c1ccc(O)c([N+](=O)[O-])c1 |  | inactive | inactive | inactive | inactive |  | inactive |  |  | inactive | -10% | -1.57% |  | inactive | inactive | 37.6 µM (active) | 21.1 µM (active) | 0.436% | 
13 | CCN(CC)CCO |  | inactive | inactive | inactive | inactive | inactive | inactive |  | inactive | inactive | -6.79% | -8.96% | inactive | inactive | inactive | inactive | inactive | 3.62% | 
14 | Oc1cccc(Cl)c1 |  | inactive |  | inactive | inactive | inactive | inactive | inactive | inactive | inactive | -6.82% |  | inactive |  | inactive | inactive | inactive | -0.063% | 
15 | Cc1cccc(C)c1N | > 92 | inactive | inactive | inactive | inactive | inactive | inactive |  | inactive |  | 4.9% | -2.34% | inactive | inactive | inactive | inactive | inactive | 1.32% | 
16 | CC(C)C#N | > 92 | inactive | inactive | inactive | inactive |  | inactive |  | inactive | inactive | 1.74% |  | inactive |  | inactive | inactive | inactive | 0.256% | 
17 | CC(C)OS(C)(=O)=O |  |  |  |  | inactive |  | inactive | inactive |  |  | -6.13% | -1.94% | inactive |  | inactive | inactive | inactive | 1.58% | 
18 | CCSC(=O)N1CCCCCC1 | > 92 | inactive | inactive | inactive | inactive | inactive | inactive | inactive | inactive |  | -5.76% and -1.37% | 2.92% and -12.6% | inactive |  | inactive | inactive | inactive | -0.667% and 0.714% | 
19 | CCNCC | > 92 | inactive |  | inactive | inactive | inactive |  | inactive |  | inactive | 14.5% | 7.41% | inactive | inactive | inactive | inactive | inactive |  | 
20 | c1ccc2c(c1)ccc1cc3c(ccc4ccccc43)cc12 |  |  |  |  |  |  |  |  | 39.8 µM (active) |  |  |  |  |  |  |  |  |  | 2.82 µM (active)
21 | CCCCOCC1CO1 (stereo not drawn) | > 92 | inactive | inactive | inactive | inactive | inactive |  | inactive | inactive | inactive | -2.9% |  |  | inactive |  | inactive | inactive |  | 
22 | C=CCOCC1CO1 (stereo not drawn) | > 92 | inactive | inactive |  | inactive | inactive | inactive | inactive | inactive | inactive | 2.37% | -5.74% |  | inactive | inactive |  |  | -0.262% | 
23 | BrCC(Br)(Br)Br | > 92 |  | inactive |  | 15.8 µM (active) | 20 µM (active) | 7.94 µM (active) | inactive |  | inactive |  |  |  | inactive |  | inactive | inactive | 1.69% | 

— PubChem BioAssay (NCATS)
